# Results taken from PubChem BioAssay (Tox21).
# Unmarked numbers belong to inactive results. Records with an inconclusive call do not appear. A call without a number means that no potency is given here. Active and inactive are the calls of the source. Unless noted, calls come from the whole dose curve; as a rule, active = well fitted curve in the direction sought with a large enough effect in the repeat runs; inconclusive = weak or mixed curves; inactive = no such curve, though single readings can be large; an effect the other way counts as inactive or inconclusive.
# Experiments:
# [1] = target: Luciferin 4-monooxygenase (Photinus pyralis) (UniProt P08659); test: qHTS assay to identify small molecule inhibitors of firefly luciferase (AID 1224835); note: nearly all actives have a fitted effect of over 25% in size
# Summary of the method: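 Inhibition of purified Photinus luciferase is measured by luminescence. Substrate levels (D-luciferin, ATP) sit at their KM values. Each compound is tested in a concentration series.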
# [2] = target: Nuclear receptor subfamily 1 group I member 3 (Homo sapiens) (UniProt Q14994); test: qHTS assay to identify small molecule antagonists of the constitutive androstane receptor (CAR) signaling pathway (AID 1224838); note: nearly all actives have a fitted effect of over 40% in size; note: potency is the fitted concentration of half-maximal effect
# Summary of the method: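 Inhibition of CITCO-driven (50 nM final) CYP2B6 reporter expression is measured in HepG2 cells stably carrying hCAR. Fifteen compound concentrations are applied for 24 h at 37 C, followed by luciferase luminescence.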
# [3] = target: Nuclear receptor subfamily 1 group I member 3 (Homo sapiens) (UniProt Q14994); test: qHTS assay to identify small molecule agonists of the constitutive androstane receptor (CAR) signaling pathway (AID 1224839); note: nearly all actives have a fitted effect of over 15% in size; note: potency is the fitted concentration of half-maximal effect
# Summary of the method: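 HepG2-CYP2B6-hCAR cells, 2500/well, 4 h pre-incubation; compounds 15 conc.; PK11195 0.75 uM final; 24 h, 37 C/5% CO2; ONE-Glo luciferase read.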
# [4] = qHTS assay to identify small molecule antagonists of the estrogen related receptor signaling pathway with the pleiotropic PPARgamma coactivator (PGC) from Tox21 10K library (AID 1224841; call rule not given here; note: actives are mostly falling curves and most rising ones were filed inactive; nearly all actives have a fitted effect of over 50% in size; note: potency is the fitted concentration of half-maximal effect)
# Summary of the method: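 One-Glo luminescence, measured after half an hour at room temperature, quantified reporter output of PGC/ERR cells. These had been plated at 2,000 per well, incubated 6 h, dosed with compounds in DMSO, then kept 18 h at 37 C.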
# [5] = qHTS assay to identify small molecule agonists of the estrogen related receptor signaling pathway with the pleiotropic PPARgamma coactivator (PGC) from Tox21 10K library (AID 1224842); note: nearly all actives have a fitted effect of over 15% in size
# Summary of the method: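 Luminescence from One-Glo (30 min, room temperature) measured after PGC/ERR cells had 18 h at 37 C with pinned compound (23 nL in DMSO). Cells had been seeded at 2,000 per well and pre-incubated 6 h.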
# [6] = target: Thyrotropin receptor (Homo sapiens) (UniProt P16473); test: qHTS assay to identify small molecule agonists of the thyroid stimulating hormone receptor (TSHR) signaling pathway (AID 1224843; calls by dose curve; note: nearly all actives have a fitted effect of over 45% in size; note: potency is the fitted concentration of half-maximal effect)
# Summary of the method: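 Agonist activity read as cAMP rise via d2/cryptate HTRF competition, 1 h room-temperature detection, in HEK293 cells expressing TSHR. Fifteen-point titrations, each run in triplicate, with a 30 min room-temperature incubation beforehand.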
# [7] = qHTS assay to identify small molecule agonists of the hypoxia (HIF-1) signaling pathway - cell viability counter screen (AID 1224844; calls by dose curve; note: nearly all actives have a fitted effect of over 50% in size; note: potency is the fitted concentration of half-maximal effect)
# Summary of the method: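 In this counter screen, HRE-bla ME-180 cell viability after 17 hrs of compound exposure at 37C was read by CellTiter-Glo luminescence, multiplexed with the beta-lactamase reporter measurement.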
# [8] = qHTS assay to identify small molecule agonists of H2AX (AID 1224845; active = well fitted activation curve with a large enough effect in the signal ratio in the repeat runs, not every such curve was filed as active; the % refers to the signal ratio)
# Summary of the method: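 Phospho-H2AX Ser139 measured by HTRF (ex 320 nm; em 665 and 620 nm) after 24 hr antibody incubation. Compounds, 15 concentrations, 0.76% DMSO, were applied to CHO-K1 cells for 3hr at 37C before lysis.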
# [9] = qHTS assay to identify small molecule agonists of H2AX - cell viability counter screen (AID 1224847; calls by dose curve; note: nearly all actives have a fitted effect of over 30% in size; note: potency is the fitted concentration of half-maximal effect)
# Summary of the method: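 Cells plated first: CHO-K1, 1000 per well in 10% FBS medium, incubated overnight at 37C. Then 15-point compound titration added (final DMSO 0.76%) for 3 hr. Finally CellTiter-Glo added and luminescence read.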
# [10] = qHTS assay to identify small molecule antagonists of the estrogen related receptor (ERR) signaling pathway from Tox21 library (AID 1224848); note: nearly all actives have a fitted effect of over 50% in size; note: potency is the fitted concentration of half-maximal effect
# Summary of the method: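 Luciferase luminescence (ONE-Glo, 30 min room temperature) was the read-out. Cells of the NTP-supplied ERR line, 2,000 per well, were given 6 h at 37 C before compound addition in DMSO and 18 h exposure at 37 C.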
# [11] = qHTS assay to identify small molecule agonists of the estrogen related receptor (ERR) signaling pathway from Tox21 library (AID 1224849; calls by dose curve; note: nearly all actives have a fitted effect of over 15% in size); details: ERR reporter cell line, ONE-Glo luciferase, 18 h; at 92.4 µM (top of the series) unless noted
# Summary of the method: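 Luciferase activity in ERR pathway reporter cells served as the agonist readout; exposure lasted 18 h at 37 C, with ONE-Glo detection after 30 min at room temperature.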
# [12] = qHTS RealTime-Glo MT Cell Viability Assay in HepG2 cells - 24 hour (AID 1224867); note: nearly all actives have a fitted effect of over 50% in size
# Summary of the method: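 HepG2 cells (600/well) were dispensed with RealTime-Glo reagents, incubated 5 h at 37 °C, then treated with compounds in DMSO for up to 40 h. Nonlytic NanoLuc luminescence reflecting viable cells was read at each stated time point.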
# [13] = qHTS RealTime-Glo MT Cell Viability Assay in HEK293 cells - 32 hour (AID 1224868); note: nearly all actives have a fitted effect of over 50% in size; note: potency is the fitted concentration of half-maximal effect
# Summary of the method: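 HEK293 cells seeded with NanoLuc/prosubstrate reagent, rested 5 h at 37 C, then dosed and kept at 37 C up to 40 h. Nonlytic real-time luminescence from viable cells read at 0, 8, 16, 24, 32 and 40 h.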
# [14] = A CellTox Green Cytotoxicity Assay to monitor cytotoxicity in HEK293 cells - 0 hour (AID 1224869); note: nearly all actives have a fitted effect of over 50% in size
# Summary of the method: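 Real-time, in one plate: 600 HEK293 cells/well with dead-cell DNA dye, pinned compound after 5 h, 37 C incubation over 40 h; viable cells give no appreciable fluorescence.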
# [15] = qHTS RealTime-Glo MT Cell Viability Assay in HepG2 cells - 40 hour (AID 1224870); note: nearly all actives have a fitted effect of over 50% in size
# Summary of the method: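 Real-time viability: cells seeded at 600 per well together with NanoLuc and cell-permeant prosubstrate, compounds added after 5 h incubation. Luminescence tracked at 0, 8, 16, 24, 32 and 40 h of exposure.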
# [16] = qHTS assay to identify small molecule antagonists of the constitutive androstane receptor (CAR) signaling pathway - cell viability counter screen (AID 1224837); note: nearly all actives have a fitted effect of over 45% in size
# Summary of the method: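 CITCO at 50 nM final was added alongside compounds (15 concentrations) to double-stable hCAR/CYP2B6-2.2kb HepG2 cells. Following 23 hr at 37 C, cell viability was quantified by CellTiter-Fluor fluorescence intensity.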
# [17] = qHTS assay to identify small molecule agonists of the hypoxia (HIF-1) signaling pathway (AID 1224846; active = well fitted activation curve with a large enough effect in the signal ratio in the repeat runs, not every such curve was filed as active; the % refers to the signal ratio)
# Summary of the method: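 ME-180 HRE-bla reporter cells; compounds in DMSO, 17 h at 37C; read-out beta-lactamase via CCF4-AM FRET.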
# [18] = qHTS assay to identify small molecule agonists of the constitutive androstane receptor (CAR) signaling pathway - cell viability counter screen (AID 1224836); note: nearly all actives have a fitted effect of over 45% in size
# Summary of the method: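 HepG2-CYP2B6-hCAR, 2500 cells/well, 4 h pre-incubation; cpd 15 conc + PK11195 0.75 uM final; 23 h, 37 C/5% CO2; CellTiter-Fluor, fluorescence.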
# [19] = qHTS assay to identify small molecule antagonists of the estrogen related receptor signaling pathway with the pleiotropic PPARgamma coactivator (PGC) from Tox21 10K library - cell viability counter screen (AID 1224840; active = well fitted cell-killing curve with a large enough effect in the repeat runs, not every such curve was filed as active; note: nearly all actives have a fitted effect of over 40% in size)
# Summary of the method: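 Readout: fluorescence intensity from CellTiter-Fluor after 30 min at 37 C/5% CO2. Preceded by 17.5 h treatment of PGC/ERR cells with DMSO-dissolved compounds, added 6 h post-seeding.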
# Chain of Luciferin 4-monooxygenase (Photinus pyralis) (P08659 whole entry, looked up): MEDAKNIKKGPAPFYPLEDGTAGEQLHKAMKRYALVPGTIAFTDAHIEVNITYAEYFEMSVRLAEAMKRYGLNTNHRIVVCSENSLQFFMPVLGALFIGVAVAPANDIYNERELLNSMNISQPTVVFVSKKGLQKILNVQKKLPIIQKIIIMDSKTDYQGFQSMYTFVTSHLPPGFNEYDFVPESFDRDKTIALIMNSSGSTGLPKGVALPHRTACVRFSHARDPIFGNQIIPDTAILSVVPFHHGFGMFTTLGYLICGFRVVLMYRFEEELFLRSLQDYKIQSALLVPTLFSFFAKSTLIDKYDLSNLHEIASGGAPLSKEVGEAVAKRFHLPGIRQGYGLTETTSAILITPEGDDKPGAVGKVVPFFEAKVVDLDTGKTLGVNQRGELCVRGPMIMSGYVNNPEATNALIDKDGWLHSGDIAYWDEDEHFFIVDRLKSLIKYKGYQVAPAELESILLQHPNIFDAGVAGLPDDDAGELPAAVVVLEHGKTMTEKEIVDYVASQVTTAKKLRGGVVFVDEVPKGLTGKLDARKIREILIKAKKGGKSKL
# Chain of Thyrotropin receptor (Homo sapiens) (P16473 whole entry, looked up): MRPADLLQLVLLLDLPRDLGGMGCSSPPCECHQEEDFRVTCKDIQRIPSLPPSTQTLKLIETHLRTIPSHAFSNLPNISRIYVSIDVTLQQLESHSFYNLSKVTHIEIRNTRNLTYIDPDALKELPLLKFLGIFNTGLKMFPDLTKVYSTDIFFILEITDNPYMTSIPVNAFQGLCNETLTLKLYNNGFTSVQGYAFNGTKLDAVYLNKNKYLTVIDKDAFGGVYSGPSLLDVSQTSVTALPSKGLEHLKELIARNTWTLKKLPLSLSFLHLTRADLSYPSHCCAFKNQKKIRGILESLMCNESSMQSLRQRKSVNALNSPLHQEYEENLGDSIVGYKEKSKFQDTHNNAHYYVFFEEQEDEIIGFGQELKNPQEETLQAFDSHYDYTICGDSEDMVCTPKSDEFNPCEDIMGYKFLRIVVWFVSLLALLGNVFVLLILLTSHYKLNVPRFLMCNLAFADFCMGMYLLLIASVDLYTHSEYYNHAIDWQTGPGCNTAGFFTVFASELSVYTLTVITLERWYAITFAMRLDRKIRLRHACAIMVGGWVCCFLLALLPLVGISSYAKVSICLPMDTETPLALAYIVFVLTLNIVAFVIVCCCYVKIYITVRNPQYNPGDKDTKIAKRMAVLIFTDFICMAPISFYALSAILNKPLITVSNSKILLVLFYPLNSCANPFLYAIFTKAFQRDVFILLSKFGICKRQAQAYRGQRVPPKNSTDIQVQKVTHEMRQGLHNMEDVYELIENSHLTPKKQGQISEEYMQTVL
# Chain of Nuclear receptor subfamily 1 group I member 3 (Homo sapiens) (Q14994 whole entry, looked up): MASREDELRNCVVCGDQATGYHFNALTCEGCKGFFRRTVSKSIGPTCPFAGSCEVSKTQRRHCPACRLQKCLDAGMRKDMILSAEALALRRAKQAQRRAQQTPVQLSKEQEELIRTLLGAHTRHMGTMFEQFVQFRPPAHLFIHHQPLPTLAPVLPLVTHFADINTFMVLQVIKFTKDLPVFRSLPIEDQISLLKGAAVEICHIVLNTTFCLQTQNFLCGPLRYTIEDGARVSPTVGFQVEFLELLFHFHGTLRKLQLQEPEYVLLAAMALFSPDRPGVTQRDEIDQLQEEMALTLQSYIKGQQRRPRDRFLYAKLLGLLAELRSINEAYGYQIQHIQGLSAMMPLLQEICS
Structure (SMILES),Potency [1],Potency [2],Potency [3],Potency [4],Potency [5],Potency [6],Potency [7],Potency [8],Potency [9],Potency [10],"activity change, positive = activation [11]",Potency [12],Potency [13],Potency [14],Potency [15],Potency [16],Potency [17],Potency [18],Potency [19]
COP(=O)(OC)Oc1ccc([N+](=O)[O-])cc1,inactive,inactive,inactive,21.7 µM (active),inactive,inactive,inactive,inactive,inactive,30.6 µM (active),-54.1%,inactive,inactive,inactive,inactive,–,–,–,–
CCC1COC(Cn2cncn2)(c2ccc(Cl)cc2Cl)O1 (configuration not stated),inactive,inactive,–,61.1 µM (active),inactive,inactive,inactive,inactive,–,61.1 µM (active),-57.5%,inactive,–,inactive,inactive,inactive,inactive,–,–
O=C(NC(=O)c1c(F)cccc1F)Nc1ccc(Oc2ccc(C(F)(F)F)cc2Cl)cc1F,inactive,inactive,–,–,–,–,inactive,inactive,–,–,–,–,43.6 µM (active),inactive,inactive,inactive,inactive,inactive,inactive
C#CCC1=C(C)C(OC(=O)C2C(C=C(C)C)C2(C)C)CC1=O (configuration not stated),inactive,inactive,60.7 µM (active),–,inactive,–,inactive,inactive,–,48.2 µM (active),-46%,inactive,–,inactive,inactive,inactive,inactive,–,–
O=[N+]([O-])[O-].[Tl+],–,–,–,–,–,inactive,inactive,inactive,inactive,–,–,inactive,–,inactive,inactive,–,inactive,inactive,inactive
CN1C(=O)[C@@H](NC(=O)c2cc3ccccc3[nH]2)N=C(c2ccccc2)c2ccccc21,inactive,inactive,inactive,–,inactive,–,inactive,inactive,inactive,–,-21.2% [at 42.5 µM],–,inactive,inactive,inactive,inactive,–,–,inactive
CCc1cccc(C)c1N(C(=O)CCl)[C@@H](C)COC,–,inactive,19.3 µM (active),30.6 µM (active),inactive,34.4 µM (active),49 µM (active),–,–,61.1 µM (active),-67.3%,–,inactive,inactive,–,inactive,inactive,inactive,inactive
CC[C@]1(O)CC[C@H]2[C@@H]3CCC4=CCCC[C@@H]4[C@H]3CC[C@@]21C,inactive,33.5 µM (active),inactive,inactive,–,15 µM (active),inactive,inactive,inactive,–,-21.6% [at 42.5 µM],–,–,inactive,inactive,inactive,inactive,inactive,inactive
Nc1ccccc1-c1ccccc1,–,inactive,inactive,–,inactive,inactive,–,inactive,inactive,27.1 µM (active),-40.4%,inactive,inactive,inactive,inactive,inactive,inactive,inactive,inactive
Cc1cc(C2CC2)nc(Nc2ccccc2)n1,–,inactive,54.5 µM (active),inactive,–,–,inactive,–,–,inactive,13.7% (active),–,24.5 µM (active),inactive,inactive,–,inactive,inactive,–
CCC(C)c1cccc(C(C)CC)c1O (configuration not stated),–,–,–,–,–,–,inactive,–,35.7 µM (active),–,–,inactive,inactive,inactive,inactive,–,–,inactive,–
COc1ccc(Cc2nccc3cc(OC)c(OC)cc23)cc1OC,–,inactive,15 µM (active),–,–,9.44 µM (active),inactive,inactive,inactive,–,–,–,5.35 µM (active),inactive,inactive,inactive,inactive,inactive,inactive
